Compound activity: PubChem BioAssay, National Center for Advancing Translational Sciences (NCATS)
WRN helicase inh: qHTS for Inhibitors of WRN Helicase. AID 651768, 2012. Potency, µM (series often up to 114 µM), inactives show at the highest dose activity change, negative = inhibition, usual class: inhibitors. WRN helicase unwinding, fluorescent forked duplex, kinetic. 360,000 compounds, 0.46% hits. Bifunctional 3'-5' exonuclease/ATP-dependent helicase WRN (Homo sapiens), Q14191; further: potency means the concentration at half of the fitted maximal effect; on the % scale 0 is the no-effect control and ±100 the full control effect; nearly all actives have a fitted effect of over 55% in size
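Enzyme (20 nM final) and test compound sit together 15 min at room temperature before substrate addition. Substrate is a single-forked duplex oligonucleotide (100 nM) labelled with fluorophore and quencher, with 2 mM ATP; helicase unwinding raises red fluorescence, read kinetically.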
POLK inh: qHTS for Inhibitors of Polymerase Kappa. DNA polymerase kappa (Homo sapiens), Q9UBT6. purified Pol kappa, fluorescent DNA synthesis assay, 10 min. Potency, µM (highest dose often 107 µM), without a hit: at the top dose activity, negative = inhibition, most hits filed as inhibitors. 400,000 compounds, 0.53% hits. AID 588579, 2011; further: potency means the concentration at half of the fitted maximal effect; on the % scale 0 is the no-effect control and ±100 the full control effect
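10 nM Pol kappa preincubated 15 min at room temperature with compounds, then reaction started with substrate at 50 nM final. Fluorescence read kinetically at 0 and 10 min; buffer-only wells served as negative control.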
PI5P4K alpha inh: qHTS for Inhibitors of phosphatidylinositol 5-phosphate 4-kinase (PI5P4K); Phosphatidylinositol 5-phosphate 4-kinase type-2 alpha (Homo sapiens), P48426; PI5P4Kalpha enzyme, ADP-Glo luminescence, 60 min; hits give low values; max response, %; 330,000 compounds, 1.2% hits; AID 652105, 2013; active means max response of -50% or lower; inconclusive means between -30% and -50%; inactive means -30% or higher; further: value at the top dose of about 77 µM; on the % scale 0 is the no-effect control and ±100 the full control effect
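Reactions run in 0.038 M HEPES pH 7.4, 0.28 mM EGTA, 0.1% CHAPS and 5% DMSO, with PI5P4Kalpha, substrate, compound and 5 microM ATP final, one hour at room temperature. Readout is ADP-Glo luminescence.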
Pol eta inh: qHTS for Inhibitors of Polymerase Eta; 390,000 compounds, 1.2% hits; recombinant Pol eta, fluorescent DNA replication assay; DNA polymerase eta (Homo sapiens), Q9Y253; Potency, µM (doses to about 114 µM), for inactives: at the highest dose activity change, negative = inhibition, usual class: inhibitors; AID 588591, 2011; further: potency means the concentration at half of the fitted maximal effect; on the % scale 0 is the no-effect control and ±100 the full control effect
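Fluorescent replication assay: 50 nM final substrate added after a 15 min room-temperature compound preincubation with 10 nM enzyme. Signal taken at 0 min and again at 10 min.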
Pol iota inh: qHTS for Inhibitors of Polymerase Iota; DNA polymerase iota (Homo sapiens), Q9UNA4; Pol iota fluorescent replication assay, 10 min; Potency, µM (highest dose often 115 µM), without a hit: top-dose activity, negative = inhibition, actives largely listed as inhibitors; 390,000 compounds, 1% hits; further: potency means the concentration at half of the fitted maximal effect
Target sequence (Q9UNA4 whole entry, looked up): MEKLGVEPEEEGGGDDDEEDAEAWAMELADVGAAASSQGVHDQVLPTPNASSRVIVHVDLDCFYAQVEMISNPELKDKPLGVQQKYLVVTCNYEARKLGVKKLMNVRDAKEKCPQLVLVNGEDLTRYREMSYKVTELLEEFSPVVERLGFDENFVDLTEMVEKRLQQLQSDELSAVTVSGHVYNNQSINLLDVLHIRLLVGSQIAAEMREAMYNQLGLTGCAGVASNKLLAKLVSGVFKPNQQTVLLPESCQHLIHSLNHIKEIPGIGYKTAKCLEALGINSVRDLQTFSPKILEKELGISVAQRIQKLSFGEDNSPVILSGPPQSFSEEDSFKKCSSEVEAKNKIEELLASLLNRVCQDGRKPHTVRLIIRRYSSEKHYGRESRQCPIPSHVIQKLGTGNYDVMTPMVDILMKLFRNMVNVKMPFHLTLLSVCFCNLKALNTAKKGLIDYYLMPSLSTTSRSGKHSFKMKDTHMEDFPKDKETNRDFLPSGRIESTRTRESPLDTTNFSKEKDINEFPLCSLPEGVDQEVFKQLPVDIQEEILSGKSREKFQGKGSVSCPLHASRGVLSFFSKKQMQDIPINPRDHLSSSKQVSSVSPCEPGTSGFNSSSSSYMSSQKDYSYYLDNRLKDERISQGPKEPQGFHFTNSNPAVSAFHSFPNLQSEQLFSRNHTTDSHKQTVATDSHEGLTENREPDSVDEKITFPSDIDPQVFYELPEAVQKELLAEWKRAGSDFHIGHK
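Pol iota at 10 nM preincubated 15 min with compounds at room temperature; reaction started with fluorescent substrate, 50 nM final. Fluorescence read kinetically at 0 and 10 min; buffer-only wells as negative control.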
Pol beta inh: qHTS Assay for Inhibitors of DNA Polymerase Beta. P06746. Pol beta primer extension/strand displacement, fluorescence kinetic. Potency, µM (titrated, usually from 114 µM), inactives show at the top dose activity change, negative = inhibition, actives largely listed as inhibitors. 340,000 compounds, 1.3% hits. AID 485314, 2010; further: potency means the concentration at half of the fitted maximal effect; on the % scale 0 is the no-effect control and ±100 the full control effect
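Preincubation: enzyme (10 nM) with compound, 15 min, RT. Reaction: substrate added to 50 nM final. Reads: 0 and 10 min. Analysis: normalized, Hill fit.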
An asterisk follows results filed as active; u = inconclusive; x = not tested or not shown; ! = repeats disagree; [ ] = remark or other dose. A selection: hits, their analogues and other compounds. The true share with any hit is near 2.8%. Unless noted, the call rests on the fitted dose curve; in most records, active means well fitted curve in the direction sought with a large enough effect; inconclusive means small, poorly fitted or top-dose-only effect, or another doubt; inactive means no such curve, though single readings can be large; an effect the other way counts as inactive or inconclusive.

SMILES	WRN helicase inh	POLK inh	PI5P4K alpha inh	Pol eta inh	Pol iota inh	Pol beta inh
Cc1ccc(/C=N/n2c(-c3ccccn3)n[nH]c2=S)o1	-7.3%	-25.3%	-6.9	-10.8%	50.1µM*	-25.6%
Cc1cc(C(=O)CSc2nnc(CCC(N)=O)n2C)c(C)n1C1CC1	-1.0%	-5.7%	7.5	-7.2%	11.0%	x
COc1cccc(/C(O)=C2/C(=O)C(=O)N(Cc3ccco3)C2c2ccncc2)c1 (stereo unspecified)	1.3%	-1.6%	1.0	7.6%	u	-0.5%
Cc1cccc(OCc2nnc(SC(C)C(=O)O)n2-c2ccccc2)c1 (stereo unspecified)	-1.9%	-13.4%	-53.3*	-2.8%	-10.8%	2.1%
Cc1c(C)c2cc3c(c(C)c2oc1=O)OCN(CCc1ccccc1)C3	x	-18.7%	x	-16.6%	u	-24.5%
O=C(Nc1sc2c(c1C(=O)O)CCCCC2)c1ccccc1	-6.2%	10.5%	-21.0	-6.0%	49.8%	14.9%
O=C(NNC(=O)c1ccc(NC(=O)c2ccccc2)cc1)c1ccccc1	-15.2%	-9.2%	-7.7	-8.8%	u	79.4µM*
O=C(O)c1ccc(N/N=C/c2cc3cc4c(cc3nc2Cl)OCCO4)cc1	-25.0%	-27.7%	-16.9	44.7µM*	u	-12.3%
O=C(Nc1cnn(Cc2ccc(F)cc2)c1)C(c1ccccc1)c1ccccc1	-8.4%	-4.7%	0.7	-8.6%	79.4µM*	4.1%
O=c1c2cc(F)ccc2sn1-c1ccccc1	-5.0%	-5.9%	-85.3*	-5.3%	-12.9%	x
CC(CN1CCN(c2ccccc2)CC1)c1ccccc1 (stereo unspecified)	-2.7%[11.6 µM]	-16.3%	x	-9.7%	44.7µM*	14.9%
CCOc1ccc(OCC)c(NS(=O)(=O)c2cc(-c3onc(C)c3C)ccc2OC)c1	x	-3.5%	x	-19.3%	22.2%	4.5%
COc1ccc(-c2cc(C(F)(F)F)nc(SCC(=O)NCCc3ccc(OC)c(OC)c3)n2)cc1	x	2.8%	x	4.3%	-3.4%	19.4%
NS(=O)(=O)c1ccc(Sc2nc3ccccc3s2)c([N+](=O)[O-])c1	-12.4%	-1.0%	-15.3	-27.0%	13.6%	-6.5%
Cc1ccc(/C=C/C(=O)OCC(=O)NC(=O)NCc2ccco2)cc1	-4.4%[11.6 µM]	-44.6%	u	50.1µM*	u	x
O=C(O)c1ccc(Nc2nc(-c3ccc([N+](=O)[O-])cc3)nc3ccccc23)cc1	-8.7%[11.6 µM]	-12.1%	0.3	u	u	56.2µM*
CCOC(=O)c1cccc(-n2cccc2/C=C2\NC(=O)N(CC(=O)O)C2=O)c1	x	-1.8%	x	-14.6%	41.3%	x
CC(C)=NNc1cc([N+](=O)[O-])cc2c1C(=O)N(C)S2=O (stereo unspecified)	5.6%	-3.8%	-4.2	-6.5%	-18.9%	-0.7%
Cn1cccc1/C=C1\SC(=S)N(CC(=O)O)C1=O	-1.6%	-0.5%	3.9	-4.2%	7.1%	17.4%
COc1cc(Cl)c(C)cc1NC(=O)COC(=O)c1ccc(CN2CCCC2=O)cc1	12.2%	11.5%	2.2	-2.7%	4.0%	x
O=C(/C=C/c1ccccc1Cl)c1ccc(O)cc1	-9.6%[57.1 µM]	6.7%	-53.6*	-16.5%	u	2.9%
COc1cc(C(=O)N(C)CCOc2ccc(C)cc2)ccc1OC1CCN(C(C)=O)CC1	2.3%	-4.4%	-0.7	-17.1%	47.2%	u
CC(=O)N1CCCC1c1nc2ccccc2n1Cc1cccc(Cl)c1 (stereo unspecified)	x	-5.9%	x	-13.6%	26.6%	7.9%
O=C(Nc1nc2c(F)cccc2s1)c1ccco1	0.7%	15.8%	-3.6	-10.0%	4.1%	0.9%
COC(=O)C1=C(CSc2nc3c(cc2C#N)CN(C)CC3)OC(N)=C(C#N)C1c1ccc(F)cc1 (stereo unspecified)	u	70.8µM*	x	u	14.1µM*	u
SMILES	WRN helicase inh	POLK inh	PI5P4K alpha inh	Pol eta inh	Pol iota inh	Pol beta inh
O=C(O)C1Sc2[nH]c(=O)sc2C2c3ccc(O)cc3OC(=O)C12 (stereo unspecified)	25.1µM*	u	u	-57.8%	u	26.5%
CCOC(=O)c1ncn2c1C(=O)OC2(C)C	2.1%	-2.8%	-6.9	-1.9%	16.6%	15.4%
CCCCCCCCCCCCCCCC[N+](C)(C)CCl	-9.7%	-2.6%	-53.5*	-21.5%	-13.4%	x
Cc1c(NC(=O)COC(=O)c2c3c(nc4ccccc24)CCCC3)c(=O)n(-c2ccccc2)n1C	-19.4%[57.1 µM]	-0.4%	-1.4	-17.7%	u	-19.5%
Cc1ccc2c(c1)c1nnc(SCC(=O)Nc3ccc(N(C)C)cc3)nc1n2CC(=O)O	-14.5%[11.6 µM]	u	-5.2	u	u	u
COc1cc(/C=N/NC(=O)c2ccc(COc3ccccc3Cl)o2)cc(Br)c1O	-31.6%	-28.9%	-0.6	u	u	28.2µM*
O=C(NCCCN1CCCCCC1)c1cc2c(=O)oc3ccccc3c2s1	-12.5%	-40.5%	-5.3	-6.1%	50.1µM*	-10.5%
C#CCOCCOCCOCCNc1nc(N2CCN(C(=O)CCCCCCCCCCNC(=O)Cn3cc(C[C@@H](C)O)nn3)CC2)nc(N2CCN(C(=O)CCCCCCCCCCNC(=O)[C@H](CCCN=C(N)N)n3cc(C[C@@H](C)CC)nn3)CC2)n1	u	-11.8%	-75.7*	u	24.7%	x
Cc1ccccc1NC(=O)c1nc(SCc2ccccc2F)ncc1Cl	x	-4.9%	x	x	8.8%	x
COc1ccccc1C(=O)Nc1c(C(=O)N(C)c2ccccc2)sc2nc(C)cc(C)c12	x	2.9%	x	-12.2%	15.8µM*	35.5%
COc1cc(/C=N/NC(=O)CC#N)cc(Br)c1O	-10.6%	-16.0%	u	-27.5%	44.7µM*	6.2%
C=C(CCC12O[C@H](C(=O)O)[C@@](O)(C(=O)O)[C@](C(=O)O)(O1)[C@H](OC(=O)/C=C/[C@@H](C)C[C@@H](C)CC)[C@H]2O)[C@@H](OC(C)=O)[C@H](C)Cc1ccccc1	x	3.55µM*	x	x	x	x
CCOC(=O)C1=C(O)/C(=C\c2cccs2)N=C1C	-8.3%	-1.0%	-2.8	-15.7%	-9.5%	11.2%
CCN(CC)c1ccc(/C=C/c2cccc[n+]2C)c(OC)c1	79.4µM*	-33.5%	u	-27.1%	43.3%	50.1µM*
COc1ccc(N(C)S(=O)(=O)c2c(C)[nH]c(=O)[nH]c2=O)cc1	-15.1%	-15.1%	0.1	-5.0%	7.0%	36.9%
CC(=O)Nc1sc2c(c1C#N)CCCCC2	1.5%	-2.7%	-0.5	-10.7%	-1.5%	16.5%
COc1cc(C2CC(=O)Nc3c2c(=O)n(C)c2ncnn32)cc(OC)c1OC (stereo unspecified)	x	-7.1%	x	-3.6%	50.1µM*	-12.1%
N#Cc1ccsc1NC(=O)CSc1nnnn1-c1ccc(O)cc1	u	0.0%	-61.1*	50.1µM*	u	u
CSc1nc(C)cc(C)c1C#N	-5.7%	-3.6%	-50.1*	-22.6%	-0.1%	17.1%
CCCCNC1=CC(=O)C(NCCCC)=CC1=O	-2.5%	-1.8%	0.4	-25.6%	31.6µM*	x
